Rows were chosen to be rich in hits. Some 6.5% of all compounds tested hit in one or more screens of this group.
Marburg entry inh = inhibitors of Marburg virus binding or cell entry | Potency, µM (titrated, usually from 37.8 µM), inactives show top-dose activity change, negative = inhibition, actives largely listed as inhibitors | Marburg virus pseudotyped entry inhibition, cell reporter | actives 1.8% (n = 300,000); calls by dose curve; tested in HEK293 cells; further: potency means the concentration at half of the fitted maximal effect
FMDV antiviral = blocks foot and mouth disease virus; FMDV antiviral cell-based qHTS; Potency, µM (doses to about 57.9 µM), for inactives: at the top dose activity change, negative = inhibition, usual class: inhibitors; actives 1.2% (n = 410,000); AID 1159524; calls by dose curve; tested in HEK293T cells; further: read-out not given here; potency means the concentration at half of the fitted maximal effect; nearly all actives have a fitted effect of over 45% in size
Vaccinia mCherry = vaccinia inhibition (mCherry reporter); Vaccinia virus mCherry reporter infection, fluorescence; Potency, µM (doses to about 36.5 µM), for inactives: at the highest dose activity change, negative = inhibition, actives largely listed as inhibitors; actives 0.63% (n = 310,000); calls by dose curve; tested in A549 cells; further: potency means the concentration at half of the fitted maximal effect; nearly all actives have a fitted effect of over 35% in size
VACV Venus inh = vaccinia inhibition (Venus reporter) | AID 720580 | Vaccinia virus Venus reporter expression, fluorescence | Potency, µM (series often up to 36.5 µM), inactives show at the highest dose activity change, negative = inhibition, actives largely listed as inhibitors | actives 0.46% (n = 330,000); calls by dose curve; tested in A549 cells; further: potency means the concentration at half of the fitted maximal effect; nearly all actives have a fitted effect of over 30% in size
HCMV inh = inhibitors of human cytomegalovirus; HFF cells, HCMV-luciferase reporter, 72 h; hits give low values; activity change, negative = inhibition, % at 57.5 µM; actives 4.5% (n = 410,000); AID 1259415; in the data active means activity change below about -60%; inconclusive means no clear call, values can overlap the other calls; inactive means above about -39%
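Luciferase read-out from HCMV-luciferase-infected HFFs (MOI 1 PFU/cell) 72 h post infection at 37C; compounds added after 16 h cell attachment; activity normalized between buffer-only basal and Salinomycin (10uM) inhibitor controls.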
LASV entry inh = inhibitors of Lassa virus binding or cell entry; Lassa virus pseudotype entry inhibition, cell reporter; Potency, µM (series often up to 37.9 µM), for the others: at the top dose activity change, negative = inhibition, hits mostly inhibitors; AID 540256; actives 1.2% (n = 300,000); calls by dose curve; tested in HEK293 cells; further: potency means the concentration at half of the fitted maximal effect; nearly all actives have a fitted effect of over 50% in size
The depositor's hits bear a star; i = inactive; ? = inconclusive; . = not tested or not shown; + = active, no number; [ ] = remark or other dose. On the % scale 0 is the no-effect control and ±100 the full control effect.

SMILES	Marburg entry inh	FMDV antiviral	Vaccinia mCherry	VACV Venus inh	HCMV inh	LASV entry inh
CN(CCCN(Cc1ccc(Cl)cc1)c1ccc(Br)cn1)C(=S)NCCCc1cnc[nH]1	.	.	4.4%	-18.6%	.	.
COc1cc(-c2nc(-c3ccc(NC(=O)c4ccc5c(c4)OCO5)cc3)no2)cc(OC)c1OC	?	-23.5%	-17.7%	-14.7%	60.2	-6.5%
COc1ccc(O)c(CN2CCCN(c3nc(C)c4cc(C)c(C)cc4n3)CC2)c1	.	4.7%	-0.9%	-7.8%	.	.
COC(=O)c1cccc(C(=O)N2CCc3c(cnc(C)c3CNC(=O)c3ccsc3)C2)c1	.	-11.9%	-7.4%	12.6%	.	.
COc1c(O)cc2c(=O)oc3c(OC)c(O)cc4c(=O)oc1c2c34	.	-8.3%	.	.	.	.
CCOCCCn1c(SCC(=O)Nc2ccccc2CC)nc2ccccc2c1=O	.	-12.3%	-8.8%	-9.9%	-25.3	-11.9%[46.1 µM]
COc1ccc(OC)c(/C=C/c2ccc3cccc(O)c3n2)c1	.	.	.	.	-65.4*	.
Cc1ccc(C(C#N)c2ccc3c(C(F)(F)F)cc(C(F)(F)F)nc3n2)cc1 (configuration not stated)	-12.0%	?	?	-23.7%	-99.1*	?
Cc1ccccc1/C=C/c1cccc[n+]1C	.	-7.3%	.	.	?	.
Cc1ccc(N=C2NC(=O)/C(=C/c3cccnc3)S2)c(C)c1	-12.5%	?	-2.8%	-21.5%	-79.6*	?
O=C(CSc1ccccc1)N1CCc2c([nH]c3ccccc23)C1c1ccc(F)cc1 (configuration not stated)	.	4.1%	i	-23.3%	-30.5	?
COc1ccc(OCC(=O)Nc2ccccc2C(=O)OCc2cc(=O)n3nc(C)sc3n2)cc1	.	20µM*	-15.9%	-11.8%	-22.1	18.0%[46.1 µM]
CN(C)CC(=O)N1[C@H](C(=O)Nc2nccs2)[C@@H](CO)[C@@H]2Cn3c(ccc(C4=CCCCC4)c3=O)[C@@H]21	.	.	.	.	-5.7	.
O=C(Cc1cccs1)N1CCCC(c2nc3c(nnn3Cc3cccc(Cl)c3)c(=O)[nH]2)C1 (configuration not stated)	5.7%	?	.	.	23.3	?
Nc1ccc2nc(-c3ccc(Cl)cc3)[nH]c2c1	.	-9.5%	?	?	216.5	.
C[C@@H]1/C=C/CC(=O)OC[C@H](C)C(=O)OC[C@H]2O[C@H]1C=C[C@H]2O	-13.6%[14.2 µM]	.	.	.	.	.
N#Cc1sc2nccc(Nc3ccccc3)c2c1N	-27.7%[46.1 µM]	?	-2.0%[7.34 µM]	-17.9%[7.34 µM]	-86.8*	-27.5%
O=C(CC(=O)c1ccccc1)Nc1ccc2c(c1)OCCO2	?	5.5%	.	-1.3%	20.0	8.91µM*
C#CCN1C(=O)C(O)(CC(=O)c2ccc(OC)c(OC)c2)c2cc(Br)ccc21 (configuration not stated)	-9.6%[46.1 µM]	2.8%	-9.7%	-11.6%	-62.0*	-15.6%[46.1 µM]
O=C(CSC1=Nc2ccccc2C2=NC(CCC(=O)NC3CCCCC3)C(=O)N12)Nc1cccc(C(F)(F)F)c1 (configuration not stated)	3.2%[46.1 µM]	-26.6%	4.0%	-4.6%	-6.0	?
C[C@@H](C(=O)OCC(=O)NCCc1ccc(S(N)(=O)=O)cc1)N1C(=O)C2CCCCC2C1=O (some centres not stated)	.	-3.1%	.	.	-79.9*	.
O=C(CCn1nc(-c2ccc(Cl)cc2)c2ccccc2c1=O)Nc1cccnc1	?	-14.8%	?	-18.3%	-65.5*	-2.4%[46.1 µM]
Cn1c(N)c(C(=O)COC(=O)c2cc(S(=O)(=O)N3CCOCC3)ccc2F)c(=O)n(C)c1=O	7.08µM*	-29.2%	-26.4%	?	-24.5	-29.2%
COc1ccc(-n2c(SCc3ccccc3)nc3c([nH]c4ccccc43)c2=O)cc1	.	0.0%	?	-25.6%	19.7	?
Cc1ccc(NC(=O)C2CCCN(S(=O)(=O)c3cnc[nH]3)C2)cc1F (configuration not stated)	.	-9.8%	-1.7%	-8.1%	61.2	.
SMILES	Marburg entry inh	FMDV antiviral	Vaccinia mCherry	VACV Venus inh	HCMV inh	LASV entry inh
CCOC(=O)c1[nH]c(C=O)c(C(=O)OCC)c1C	?	15.6%	1.2%	2.7%	-95.6*	?
CCOC(=O)NN=C1C[C@@H](O)[C@@H](O)[C@@H]2[C@H]3C(=O)N([C@@H](C)c4ccccc4)C(=O)[C@@H]3CC[C@H]12	9.5%[14.2 µM]	.	.	.	.	.
CCC(C)n1c(SCC(=O)Nc2cc(C)on2)nc2ccccc2c1=O (configuration not stated)	3.98µM*	-23.2%	i	?	-6.3	-11.9%
Cc1ccc(C2(c3ccc(C)cc3)CC2C(=O)Nc2ccc([N+](=O)[O-])cc2O)cc1 (configuration not stated)	?	-19.4%	-23.7%	?	-102.1*	12.6µM*
COc1ccc(OC)c(N/C=C/C(=O)c2ccccc2)c1	1µM*	6.31µM*	-10.5%	-9.1%	-77.6*	?
Nc1nonc1C(=O)N/N=C/c1ccc(Br)o1	2.7%[46.1 µM]	41.5%	-11.8%	-7.6%	19.5	2.5%
COc1ccc(S(=O)(=O)N(C)c2ccc(C(=O)N3CCC(C(N)=O)CC3)cc2)cc1OC	9.3%	-12.5%	i	-4.7%	-100.4*	8.5%
COc1cc(C(=O)NCc2ccc3c(c2)CCN3C(=O)c2ccncc2)cc(OC)c1OC	.	-4.7%	-1.5%	-15.3%	16.2	17.7%[46.1 µM]
CC(C)C(=O)NC(c1ccc(N(C)C)cc1)c1ccc2cccnc2c1O (configuration not stated)	.	.	3.98µM*	?	.	.
O=C1c2ccccc2C(=O)c2c(O)ccc(O)c21	.	-19.7%	.	.	.	.
O=S(=O)(NC1CC1)c1ccc(S(=O)(=O)N2CCCC(c3nc(-c4cccnc4)no3)C2)cc1 (configuration not stated)	?	?	-19.6%	-19.9%	-66.3*	-9.2%
C[C@@]12C(=O)Nc3ccc(F)cc3C(=O)N1[C@H]1c3cc(Br)ccc3OC[C@@H]1[C@@H]2c1ccccc1	.	-27.0%	-22.4%	?	-70.2*	.
CCc1ccc(NC(=O)C2CCN(S(=O)(=O)c3ccc4[nH]c5c(c4c3)CCCCC5)CC2)cc1	.	-11.5%	i	-21.5%	+	-16.7%[46.1 µM]
COCCCNC(=O)N1c2ccccc2Sc2ccccc21	19.4%[46.1 µM]	-3.0%	-13.1%	-18.4%	49.1	3.2%[46.1 µM]
Cc1ccc(C(=O)Nc2ncc([N+](=O)[O-])s2)cc1	.	8.91µM*	.	.	-69.9*	.
CS(=O)(=O)N(Cc1ccccc1)c1ccc(C(=O)Nc2ccc(Cl)cc2)cc1	.	?	i	-20.5%	-87.7*	?
CCOc1ccc(S(=O)(=O)c2cn(C)c3ccccc3c2=O)cc1	-23.6%[46.1 µM]	11.0%	-14.9%	-7.8%	19.4	-17.3%[46.1 µM]
CCc1c(C)sc2c1CCN(C(=O)Nc1cc(OC)c(OC)c(OC)c1)C2c1ccccc1 (configuration not stated)	.	-11.5%	-27.5%	?	-5.7	-4.0%[46.1 µM]
CC(C)c1ccc(CN2C(=O)C(n3ccc4ccccc43)c3cc(Cl)ccc32)cc1 (configuration not stated)	.	.	.	.	-75.9*	.
Cc1cc(C(=O)N2CCOCC2)c(C)o1	17.5%[46.1 µM]	-8.3%	i	7.2%	-98.8*	5.7%[46.1 µM]
Oc1ccc(C[C@H]2CN([C@@H](Cc3ccccc3)CN3CCC[C@@H]3CN3C(=S)NC[C@@H]3Cc3ccccc3)C(=S)N2CC2CCCCC2)cc1	.	-16.9%	6.1%	-11.3%	-6.6	.

Assay outcomes: PubChem BioAssay, National Center for Advancing Translational Sciences (NCATS)
